# This is a sample that favours compounds with a hit; in the whole collection about 2.2% have one here.
# Shn3 inh set2 = Schnurri-3 reporter inhibition in Clone20 osteoblasts. Clone20 osteoblast Shn3 3'UTR firefly luciferase, 24 h. inhibition, % at 12.5 µM. 360,000 tested, 0.52% active. AID 588674;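 active = mean inhibition of at least 75% with every replicate also reaching 75%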
# PAX8 reporter = inhibitors of PAX8 transcriptional activity in RMG-I cells | inhibition, % at 12.6 µM | AID 652154 | RMG-I TPO-luciferase reporter, SteadyGlo, 24 h | 360,000 tested, 1.2% active;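 active = mean replicate inhibition at least 60% with every replicate also reaching 60%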;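 also: luciferase light reporting Pax8 driven TPO promoter activity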
# LGR2 antag = blocks bursicon-induced cAMP signaling via Drosophila LGR2 | HEK293 LGR2, CRE-luciferase, bursicon-stimulated, 4 h | inhibition, % at 9.99 µM | 380,000 tested, 0.35% active;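 active = drop in luminescence signal, shown as inhibition above about 50% in the replicate tests, limit read from the data, passing the limit was not always enough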;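 also: agonist challenge used bursicon conditioned medium at about half maximal strength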
# TRPM1 prom inh = reduces MITF-dependent TRPM1 promoter luciferase signal | SK-MEL-5 TRPM1 promoter luciferase, 24 h | 330,000 tested, 0.83% active | inhibition, % at 12.5 µM;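 active = mean inhibition across replicates of 60% or more, whatever share of single replicates reaches that level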
# EBV LMP1 NFkB = inhibitors of Epstein-Barr LMP1-induced NF-kappaB reporter | 350,000 tested, 0.69% active | inhibition, % at 12.5 µM | LMP1-induced NF-kappaB luciferase reporter cells, luminescence | AID 504558; in the data active = inhibition above about 41%
# EWS-Fli block = EWS/Fli transcriptional activity inhibition. 350,000 tested, 0.67% active. A673 NR0B1-luciferase reporter, viability-normalised. AID 651661. inhibition, % at 12.6 µM;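 active = mean inhibition of at least 50% after viability correction, with every replicate also passing that limit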;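 also: firefly luciferase signal divided by Alamar Blue viability fluorescence both relative to DMSO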
# Numbers stand for hits; - = inactive; ? = inconclusive; . = no result given.
SMILES,Shn3 inh set2,PAX8 reporter,LGR2 antag,TRPM1 prom inh,EBV LMP1 NFkB,EWS-Fli block
O=C(C[C@@H]1C[C@@H]2c3cc(NC(=O)NC4CCCC4)ccc3O[C@@H]2[C@@H](CO)O1)NCc1ccccn1,.,-,-,.,.,-
CCc1ccccc1NC(=O)CN(C)C(=O)Cn1cnc2ccc(Cl)cc2c1=O,-,-,-,-,-,-
COc1ccc(-c2noc(CCCC(=O)O)n2)cc1,-,.,.,66,-,.
CC(=NNC(=S)N1CCN(c2ccccn2)CC1)c1ccccn1,-,-,-,-,-,-
COc1ccc2c(CC(=O)OCC(=O)N(C)c3c(N)n(Cc4ccccc4)c(=O)[nH]c3=O)coc2c1,94,-,-,-,-,-
Cc1ccc2oc(C(=O)Nc3ccc(S(=O)(=O)Nc4onc(C)c4C)cc3)c(C)c2c1,-,-,-,-,66,-
CCc1nc(N)nc(N)c1-c1ccc(N(C)Cc2ccccc2)c([N+](=O)[O-])c1,-,-,-,-,-,56
CN(C)C(=O)[C@@H]1[C@@H](CO)[C@@H]2Cn3c(cccc3=O)[C@@H]2N1CC1CCCC1,.,-,-,.,.,-
Oc1c(C(Nc2nccs2)c2ccc(C(F)(F)F)cc2)ccc2cccnc12 (configuration not stated),-,85,-,80,73,?
C/C=C/c1ccc2c(c1)[C@@H]1[C@@H](CCN1S(=O)(=O)c1ccccc1C)[C@H](CO)N2,.,.,-,.,.,.
Cc1nc(Nc2nc3ccccc3o2)nc2c1CCC2,-,-,.,-,57,.
COc1ccc(-c2ccc3n(c2=O)C[C@@H]2[C@@H](CO)[C@H](C(=O)NC4Cc5ccccc5C4)N[C@H]32)cc1,.,66,-,.,.,-
COc1ccc(Nc2ncnc3scc(-c4ccc(OC)cc4)c23)cc1,-,-,-,-,-,65
CCOC(=O)c1ccc(NC(=O)Cn2ncc(Cl)c(Cl)c2=O)cc1,98,95,-,103,-,-
COc1ccc2c3c([nH]c2c1)[C@@H](CO)N(S(C)(=O)=O)CC31CCN(Cc2nccs2)CC1,.,.,-,.,.,-
O=C(C[C@@H]1C=C[C@@H](NC(=O)Nc2ccccc2F)[C@@H](CO)O1)NCc1ccccc1,.,.,-,.,.,-
CC(O)[C@H]1CN=C(N)N1CCc1cc(C(F)(F)F)cc(C(F)(F)F)c1 (some centres not stated),-,-,-,-,-,-
Cc1ccc(S(=O)(=O)Nc2ccc3c(c2)C(=O)N([C@H](C)CO)C[C@@H](C)[C@@H](CN(C)Cc2ccc4c(c2)OCO4)OCCCC[C@@H](C)O3)cc1,.,97,-,.,.,-
O=C(Nc1ccc(Cl)c(Cl)c1)N[C@H]1CC[C@@H](CCNC(=O)c2ccc(F)cc2)O[C@@H]1CO,.,-,-,.,.,-
COc1cccc(S(=O)(=O)N(C)C[C@H]2OCc3ccccc3-c3c(n(C)c4ccccc34)C(=O)N([C@@H](C)CO)C[C@H]2C)c1,.,85.6,-,.,.,-
CCCn1c(NC(=O)c2ccc(Cl)c(S(=O)(=O)N3CCCC3)c2)nc2ccccc21,91,-,.,-,-,.
O=C(C[C@H]1CC[C@@H]2[C@H](COC[C@@H](O)CN2Cc2ccc(F)cc2)O1)N1CCc2ccccc2C1,.,-,-,.,.,-
COc1ccccc1S(=O)(=O)N(C)C[C@H]1Oc2cc(C#CCC3CCCC3)ccc2S(=O)(=O)N([C@H](C)CO)C[C@@H]1C,.,73,-,.,.,-
C[C@H](NC(=O)C[C@@H]1C[C@@H]2c3cc(NC(=O)Nc4ccc(C(F)(F)F)cc4)ccc3O[C@@H]2[C@@H](CO)O1)c1ccccc1,.,107.1,-,.,.,-
COc1ccccc1C(=O)Nc1ccc2c(c1)C(=O)N(C)C[C@@H](OC)[C@@H](C)CN[C@@H](C)CO2,.,-,-,.,.,-
SMILES,Shn3 inh set2,PAX8 reporter,LGR2 antag,TRPM1 prom inh,EBV LMP1 NFkB,EWS-Fli block
O=C(NCCCN1CCCCC1)c1ccc2c(c1)NC(=O)c1ccccc1S2,-,-,-,-,57.2,-
COc1cc(C#Cc2c(-c3cncn3C)n(C)c3ccc(-c4ccc(OC)nc4)cc23)cc(OC)c1,94,-,.,-,-,-
Cc1noc(C)c1NC(=O)N(C)C[C@H]1OCCCC[C@H](C)Oc2ccc(NS(C)(=O)=O)cc2C(=O)N([C@@H](C)CO)C[C@H]1C,.,-,-,.,.,-
CC1CN(c2ccc([N+](=O)[O-])c(NCCOc3ccc(Cl)cc3)c2)CC(C)N1 (configuration not stated),-,-,-,-,-,-
O=Cc1ccc(-c2cccs2)s1,-,-,?,-,76,-
CCCc1nc(SCC(=O)NCc2ccco2)c2c(=O)n(C)c(=O)n(C)c2n1,-,-,-,-,66,-
O=S(=O)(c1ccccc1)N1CCCCN2[C@@H](CO)[C@@H](c3ccc(-c4ccccc4F)cc3)[C@@H]2C1,.,-,-,.,.,-
O=C(Nc1ccc(N2CCN(C(=O)c3ccccc3)CC2)c(Cl)c1)c1ccc(Br)o1,-,.,89,-,-,-
COC(=O)C1CCN(C(=O)COC(=O)c2n[nH]c3ccccc23)CC1,-,.,.,-,-,.
O=C(CN1C(=O)CCC1=O)c1ccc(-c2ccccc2)cc1,-,-,-,-,-,-
C[C@@H]1CCCCO[C@H](CN(C)CC2CCCCC2)[C@H](C)CN([C@@H](C)CO)C(=O)c2cc(NS(=O)(=O)c3ccc(F)cc3)ccc2O1,.,-,-,.,.,67
CCOc1cc(/C=C2/NC(=S)NC2=O)ccc1OCc1ccc([N+](=O)[O-])cc1,-,.,-,63,-,.
Cc1nc(-c2cccc(NC(=O)c3ccco3)c2)cs1,-,-,-,-,-,.
N#Cc1ccc(NC(=O)COC(=O)C2CCC2)cc1,-,113,-,.,-,-
Cc1noc(C)c1CSCC(=O)N1CCN(c2ccc(F)cc2)CC1,-,-,.,-,-,.
OC[C@H]1Nc2ccc(C#Cc3ccc(F)cc3)cc2[C@@H]2[C@H]1CCN2Cc1nccs1,.,-,-,.,.,-
CCN(CC)C(=O)c1ccc(-c2cccs2)s1,-,-,.,-,-,-
CCOC(=O)c1cn(CC(=O)Nc2cccc(Cl)c2)nn1,-,-,-,-,-,-
CCOC(=O)COc1ccc2ccccc2c1/C=C/[N+](=O)[O-],95,-,105,83,-,-

# Compound activity: PubChem, Broad Institute
